# High-throughput results from PubChem BioAssay.
# Sampled rows, rich in hits. Any-hit rate of the full collection: about 27%.
# CYP2C9 inhib: inhibitors of human CYP2C9; P11712; CYP2C9 Supersomes, luciferin-H conversion, luminescence; inhibition, % at 5 µM; 20% of 96,000 active; AID 777;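 active means blocking of liver enzyme CYP2C9 beyond about 50% at 5 µM, limit read from the data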
# Target sequence (P11712 whole entry, looked up): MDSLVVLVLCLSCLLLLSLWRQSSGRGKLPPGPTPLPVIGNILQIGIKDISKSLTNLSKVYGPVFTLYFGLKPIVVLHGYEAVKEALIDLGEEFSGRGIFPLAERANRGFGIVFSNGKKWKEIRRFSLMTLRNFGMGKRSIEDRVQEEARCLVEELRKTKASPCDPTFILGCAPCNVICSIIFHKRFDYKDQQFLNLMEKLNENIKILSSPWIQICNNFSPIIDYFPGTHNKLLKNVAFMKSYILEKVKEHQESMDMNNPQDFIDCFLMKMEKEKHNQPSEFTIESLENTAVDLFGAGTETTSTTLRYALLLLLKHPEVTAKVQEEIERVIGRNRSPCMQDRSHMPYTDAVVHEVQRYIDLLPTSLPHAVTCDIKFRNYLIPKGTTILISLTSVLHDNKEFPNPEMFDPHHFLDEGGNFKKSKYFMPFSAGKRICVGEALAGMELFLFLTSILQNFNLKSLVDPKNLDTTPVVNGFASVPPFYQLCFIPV
# CYP2C19 inh: human CYP2C19 inhibition | P33261 | CYP2C19 Supersomes, luciferin-H EGE luminescence, 30 min | inhibition, % at 5 µM | 21% of 96,000 active | AID 778;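 active means CYP2C19 inhibition above a set limit at 5 µM in the primary screen, cut at about 50% in these data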
# Cav3 T inh: human Cav3.2 channel inhibition, primary screen | O95180 | 4% of 100,000 active | Cav3.2-expressing cells, Fluo-4 calcium fluorescence FDSS; hits give low values | B-score at 10 µM;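 active means single-dose well whose peak fluorescence ratio is a statistical outlier from its plate by either plate-standardised score or position-corrected B-score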
# CYP2C9 activ: CYP2C9 (human) activation. recombinant CYP2C9, luciferin-H conversion, luminescence; hits give high values; factor 1 = untreated enzyme, 0 = blocked. 1.4% of 96,000 active. activation factor at 5 µM. AID 1024;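 active means activation factor of 2 or more for CYP2C9 at a 5 µM dose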
# CYP2C19 act: activators of human cytochrome P450 2C19 | recombinant CYP2C19, luciferin-H EGE luminescence; hits give high values; 0 = fully inhibited enzyme, 1 = untreated enzyme | activation factor at 5 µM | 96,000 tested, under 10 active;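 active means activation factor of at least 2 at 5 µM in the primary screen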
# Pyk2 oligo antag: Pyk2 (human) oligomerization antagonism | Q14289 | Q293 cells, Pyk2 FERM NanoBiT luminescence; hits give low values | z-score (the deposit names both 25 µM and 10 µM) | 0.83% of 99,000 active | AID 1347419;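 active means Z-score of -3 or lower, scaled per plate to the spread of control and sample wells; inactive means z-score above -3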;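 further: negative z-score means lost luminescence so less FERM oligomerization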
# Numbers stand for hits; n = inactive; x = not tested or not shown.
SMILES,CYP2C9 inhib,CYP2C19 inh,Cav3 T inh,CYP2C9 activ,CYP2C19 act,Pyk2 oligo antag
Cc1[nH]c2ccccc2c1C(=O)CN1CCCCC1CCO (centres undefined),n,n,n,n,n,n
O=C(NCCSCc1c(F)cccc1Cl)c1ccco1,75,80,n,n,n,n
CC1CCCC(C)N1C(=O)c1cc(F)c(F)cc1Cl (centres undefined),n,59,n,n,n,n
Cc1c(NC(=O)C(Sc2ccccc2)c2ccccc2)cccc1[N+](=O)[O-] (centres undefined),n,n,x,n,n,n
O=C(NCc1cccs1)c1nc2c(nnn2Cc2ccccc2Cl)c(=O)[nH]1,x,x,-4.5,x,x,n
c1ccc(CSc2nnc(-c3c[nH]c4ccccc34)o2)cc1,n,n,n,n,n,n
CCSc1nc2cc(OC)c(OC)cc2c(=O)n1CC,52,n,n,n,n,n
COc1cccc(/C=N/n2nnc3c(cnn3-c3ccccc3)c2=O)c1,n,n,x,n,n,n
O=C(O)COc1ccc(NC(=O)c2ccco2)cc1,n,n,n,2.6,n,n
OCc1nc2ccccc2n1CCCOc1ccccc1,n,52.8,n,n,n,n
Cc1ccc(-c2noc(CCC(=O)N3CCCC3)n2)cc1,52,52,n,n,n,n
Cc1cccc(OCCCC(=O)Nc2ccc3c(c2)OCO3)c1,54,69,n,n,n,n
COCCn1c(COC)nc2ccccc21,n,n,n,n,n,n
Cc1c(-c2ccccc2)[n+](=O)c2c(n1[O-])CCC2,x,x,n,x,x,n
CCOc1ccc(OCc2ccc(C(=O)NCc3ccncc3)o2)cc1,80,92,n,n,n,n
CC1=C(C(=O)OCc2ccccc2)C(c2cccnc2)c2c(n(C)c(=O)n(C)c2=O)N1 (centres undefined),60,94,n,n,n,n
Cc1cc(NS(=O)(=O)c2ccc(NC(=O)Nc3ccccc3)cc2)no1,n,n,n,n,n,n
CSc1cc(-c2ccc(Cl)cc2)c(C(=O)NN)s1,65,70,n,n,n,n
Cc1ccc(S(=O)(=O)NC(=O)COc2ccccc2C(N)=O)cc1,n,n,n,n,n,n
N#Cc1cnn(Cc2ccc(Cl)cc2)c1N,n,54.9,n,n,n,n
Cc1cc([N+](=O)[O-])c(NCCCCCCO)c([N+](=O)[O-])c1,x,x,n,x,x,n
O=C1CC(c2ccco2)Cc2nc(N3CCc4ccccc4C3)ncc21 (centres undefined),98,95,n,n,n,n
O=C(O)COc1ccc2c3c(c(=O)oc2c1)CCC3,n,n,n,n,n,n
CCCN1C(=O)CC(C(=O)OC)=C1C,n,n,n,n,n,n
CN(Cc1ccccc1)C(=O)c1cc(-c2ccc(Br)cc2)on1,x,x,n,x,x,n
SMILES,CYP2C9 inhib,CYP2C19 inh,Cav3 T inh,CYP2C9 activ,CYP2C19 act,Pyk2 oligo antag
O=[N+]([O-])c1ccc(/C=N/Nc2nc(N3CCCCC3)nc(N3CCCCC3)n2)o1,n,n,n,n,n,n
O=C(NCCCN1CCN(c2cccc(Cl)c2)CC1)c1ccc(N2CCCC2=O)cc1,66,n,n,n,n,n
CC(C)[C@@H]1NC(=O)N(c2ccc(Oc3ccccc3)cc2)C1=O,n,n,x,n,n,n
COc1ccccc1OCC(=O)Nc1sc2c(c1C(=O)NCC1CCCO1)CCC2 (centres undefined),96,52,n,n,n,n
CSc1c(-c2ccccc2)nc2ccc(Cl)cc2c1C(=O)O,81,n,n,n,n,n
COCCN1Cc2cccc(C(=O)NCc3ccccc3OC)c2C1=O,n,n,n,n,n,n
NC(=O)c1ccccc1NC(=O)/C=C/c1cccc(Cl)c1,n,n,n,n,n,-3.23
CC1CCC(NC(=O)C2CCN(c3cnccn3)CC2)CC1 (centres undefined),n,53.0,n,n,n,n
CC(C)(C)c1ccc(CN(Cc2ccccc2)C(c2ccccn2)c2nnnn2C(C)(C)C)cc1 (centres undefined),n,n,n,n,n,n
COc1cccc2c1C(=O)c1c(O)c3c(c(O)c1C2=O)C[C@@](O)(C(=O)CO)C[C@@H]3O[C@H]1C[C@H](N)[C@H](O)[C@H](C)O1,x,x,-5.7,x,x,x
Cc1ccc(C(C(=O)NC(C)(C)C)N(C(=O)c2csnn2)C2CC2)cc1 (centres undefined),x,x,n,x,x,n
CCOc1ccc(NC(=S)N(Cc2ccc(N(C)C)cc2)Cc2ccco2)cc1,62.7,n,n,n,n,n
COc1ccc(N2C(=O)CCC(C(C)=O)=C2C)cc1,n,n,n,n,n,n
CCOc1ccc(NC(=O)C(C)Oc2ccccc2C(=O)Nc2ccc(C)c(Cl)c2)cc1 (centres undefined),x,x,n,x,x,n
Cc1cnc(C(=O)OCC(=O)Nc2oc(-c3ccccc3)c(-c3ccccc3)c2C#N)cn1,62,n,n,n,n,n
COC(=O)C(C)Oc1ccc2c3c(c(=O)oc2c1)CCCCC3 (centres undefined),82,75,n,n,n,n
Cc1cc(NCCCn2ccnc2)n2ncc(-c3ccccc3)c2n1,98,99,x,n,n,n
Cc1cc(C)nc(SCC(=O)c2ccc3c(c2)OCCO3)n1,n,n,n,n,n,n
COc1ccc(OC)c(C2C(C(N)=O)=C(C)Nc3nc(CCCO)nn32)c1 (centres undefined),n,n,n,n,n,x
COC(=O)C1CCN(C(=O)c2cc3ccccc3oc2=O)CC1,n,56,n,2.2,n,n
CN1c2ccsc2C(O)=C(C(=S)Nc2ccc(F)c(Cl)c2)S1(=O)=O,84.1,n,n,n,n,n
C[C@H](NC(=O)CCC1CCC(=O)N1)c1ccccc1 (some centres undefined),x,x,n,x,x,x
COCCn1c(SCC(=O)NCc2ccco2)nc2cccnc21,n,54,n,n,n,n
CCC(C)c1ccc(NC(=O)C2CCCN(c3ncccn3)C2)cc1 (centres undefined),n,n,n,n,n,n
C/C(Cl)=C\Cn1c(N2CCCC2)nc2c1c(=O)[nH]c(=O)n2C,n,n,3.49,n,n,n
SMILES,CYP2C9 inhib,CYP2C19 inh,Cav3 T inh,CYP2C9 activ,CYP2C19 act,Pyk2 oligo antag
Cc1noc(C)c1CSc1nnc(-c2ccccc2)n1Cc1ccco1,53.8,50.4,n,n,n,n
NCCCC[C@H]1CNC(=S)N1CC1CCCCC1,x,x,n,x,x,x
Cc1cc2ncn(C3CC(=O)N(Cc4ccccc4)C3=O)c2cc1C (centres undefined),n,n,n,n,n,n
CCOc1cc(C)c(S(=O)(=O)N2CCCC2)cc1C,x,x,n,x,x,n
O=C1NCN(c2ccccc2)C12CCN(c1nnnn1-c1ccccc1)CC2,n,58,n,n,n,n
CC(C)C(C(=O)NCc1ccco1)N(C(=O)CNS(=O)(=O)c1ccccc1)C1CCCC1 (centres undefined),n,n,x,n,n,n
O=C(CCS(=O)(=O)c1ccc(Br)cc1)N1CCN(c2ccccc2Cl)CC1,n,71,-5.7,n,n,n
Cc1cc(SC(C)C(=O)Nc2c(C)n(C)n(-c3ccccc3)c2=O)nc2ccccc12 (centres undefined),n,77.8,n,n,n,n
